Measurements taken from paper PMC9911399, “Two distinct binding modes provide the RNA-binding protein RbFox with extraordinary sequence specificity”.
Substitutions are numbered along the chain they refer to; changes in the protein carry UniProt numbers. In all, about 16,000 sequences were measured (“ka relative to ugcaugu”: median about 0.0091, highest 2% from about 0.032 on). The sample as a whole holds a higher share of the highest values than the screen did.

T1: RBFOX1 RRM (Homo sapiens, UniProt Q9NWB1 109-208)
T1 sequence: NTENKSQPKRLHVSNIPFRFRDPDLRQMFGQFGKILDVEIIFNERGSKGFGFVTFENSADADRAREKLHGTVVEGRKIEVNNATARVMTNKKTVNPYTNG

B1: GACUGGA (DNA:RNA)
RNA: GGGAGACCGGAAUUCAGAUUGUCCGACUGGAUUAAAUCCCGUCGUAGCCACCA
DNA 1: CAATCTGAATTCCGGTCTCCC
DNA 2: TGGTGGCTACGACGGGATT
B2: AUGUUUG (DNA:RNA)
RNA: B1 RNA with G25A, A26U, C27G, G29U, G30U, A31G
DNA 1: CAATCTGAATTCCGGTCTCCC
DNA 2: TGGTGGCTACGACGGGATT
B3: AUCAGUG (DNA:RNA)
RNA: B1 RNA with G25A, A26U, U28A, G30U, A31G
DNA 1: CAATCTGAATTCCGGTCTCCC
DNA 2: TGGTGGCTACGACGGGATT
B4: AGUUGGA (DNA:RNA)
RNA: B1 RNA with G25A, A26G, C27U
DNA 1: CAATCTGAATTCCGGTCTCCC
DNA 2: TGGTGGCTACGACGGGATT
B5: ACGCCGG (DNA:RNA)
RNA: B1 RNA with G25A, A26C, C27G, U28C, G29C, A31G
DNA 1: CAATCTGAATTCCGGTCTCCC
DNA 2: TGGTGGCTACGACGGGATT
B6: GAGGGUG (DNA:RNA)
RNA: B1 RNA with C27G, U28G, G30U, A31G
DNA 1: CAATCTGAATTCCGGTCTCCC
DNA 2: TGGTGGCTACGACGGGATT
B7: UGUUCUC (DNA:RNA)
RNA: B1 RNA with G25U, A26G, C27U, G29C, G30U, A31C
DNA 1: CAATCTGAATTCCGGTCTCCC
DNA 2: TGGTGGCTACGACGGGATT
B8: AGAUUUA (DNA:RNA)
RNA: B1 RNA with G25A, A26G, C27A, G29U, G30U
DNA 1: CAATCTGAATTCCGGTCTCCC
DNA 2: TGGTGGCTACGACGGGATT
B9: GCGCCAC (DNA:RNA)
RNA: B1 RNA with A26C, C27G, U28C, G29C, G30A, A31C
DNA 1: CAATCTGAATTCCGGTCTCCC
DNA 2: TGGTGGCTACGACGGGATT
B10: GUCGUGG (DNA:RNA)
RNA: B1 RNA with A26U, U28G, G29U, A31G
DNA 1: CAATCTGAATTCCGGTCTCCC
DNA 2: TGGTGGCTACGACGGGATT
B11: GUGGUGG (DNA:RNA)
RNA: B1 RNA with A26U, C27G, U28G, G29U, A31G
DNA 1: CAATCTGAATTCCGGTCTCCC
DNA 2: TGGTGGCTACGACGGGATT
B12: GUGGUUG (DNA:RNA)
RNA: B1 RNA with A26U, C27G, U28G, G29U, G30U, A31G
DNA 1: CAATCTGAATTCCGGTCTCCC
DNA 2: TGGTGGCTACGACGGGATT
B13: UGCGCGA (DNA:RNA)
RNA: B1 RNA with G25U, A26G, U28G, G29C
DNA 1: CAATCTGAATTCCGGTCTCCC
DNA 2: TGGTGGCTACGACGGGATT
B14: UGCGAUG (DNA:RNA)
RNA: B1 RNA with G25U, A26G, U28G, G29A, G30U, A31G
DNA 1: CAATCTGAATTCCGGTCTCCC
DNA 2: TGGTGGCTACGACGGGATT
B15: CGGAUGU (DNA:RNA)
RNA: B1 RNA with G25C, A26G, C27G, U28A, G29U, A31U
DNA 1: CAATCTGAATTCCGGTCTCCC
DNA 2: TGGTGGCTACGACGGGATT
B16: UGGAUGU (DNA:RNA)
RNA: B1 RNA with G25U, A26G, C27G, U28A, G29U, A31U
DNA 1: CAATCTGAATTCCGGTCTCCC
DNA 2: TGGTGGCTACGACGGGATT
B17: UGGGGGA (DNA:RNA)
RNA: B1 RNA with G25U, A26G, C27G, U28G
DNA 1: CAATCTGAATTCCGGTCTCCC
DNA 2: TGGTGGCTACGACGGGATT
B18: CCCUGGA (DNA:RNA)
RNA: B1 RNA with G25C, A26C
DNA 1: CAATCTGAATTCCGGTCTCCC
DNA 2: TGGTGGCTACGACGGGATT
B19: CUGGAGA (DNA:RNA)
RNA: B1 RNA with G25C, A26U, C27G, U28G, G29A
DNA 1: CAATCTGAATTCCGGTCTCCC
DNA 2: TGGTGGCTACGACGGGATT
B20: UGGGAGA (DNA:RNA)
RNA: B1 RNA with G25U, A26G, C27G, U28G, G29A
DNA 1: CAATCTGAATTCCGGTCTCCC
DNA 2: TGGTGGCTACGACGGGATT
B21: UGGGAUG (DNA:RNA)
RNA: GGGAGACCGGAAUUCAGAUUGUCCUGGGAUGUUAAAUCCCGUCGUAGCCACCA
DNA 1: CAATCTGAATTCCGGTCTCCC
DNA 2: TGGTGGCTACGACGGGATT
B22: UGCGAUC (DNA:RNA)
RNA: B21 RNA with G27C, G31C
DNA 1: CAATCTGAATTCCGGTCTCCC
DNA 2: TGGTGGCTACGACGGGATT
B23: CUGGAUG (DNA:RNA)
RNA: B21 RNA with U25C, G26U
DNA 1: CAATCTGAATTCCGGTCTCCC
DNA 2: TGGTGGCTACGACGGGATT
B24: UGGAUUU (DNA:RNA)
RNA: B21 RNA with G28A, A29U, G31U
DNA 1: CAATCTGAATTCCGGTCTCCC
DNA 2: TGGTGGCTACGACGGGATT
B25: CGUCGAU (DNA:RNA)
RNA: B1 RNA with G25C, A26G, C27U, U28C, G30A, A31U
DNA 1: CAATCTGAATTCCGGTCTCCC
DNA 2: TGGTGGCTACGACGGGATT
B26: AGGUGGG (DNA:RNA)
RNA: B1 RNA with G25A, A26G, C27G, A31G
DNA 1: CAATCTGAATTCCGGTCTCCC
DNA 2: TGGTGGCTACGACGGGATT
B27: CCUAAUC (DNA:RNA)
RNA: B21 RNA with U25C, G26C, G27U, G28A, G31C
DNA 1: CAATCTGAATTCCGGTCTCCC
DNA 2: TGGTGGCTACGACGGGATT
B28: CCCUUAA (DNA:RNA)
RNA: B1 RNA with G25C, A26C, G29U, G30A
DNA 1: CAATCTGAATTCCGGTCTCCC
DNA 2: TGGTGGCTACGACGGGATT
B29: AACGCGA (DNA:RNA)
RNA: B1 RNA with G25A, U28G, G29C
DNA 1: CAATCTGAATTCCGGTCTCCC
DNA 2: TGGTGGCTACGACGGGATT
B30: UCAGGUU (DNA:RNA)
RNA: B21 RNA with G26C, G27A, A29G, G31U
DNA 1: CAATCTGAATTCCGGTCTCCC
DNA 2: TGGTGGCTACGACGGGATT
B31: ACUCGCA (DNA:RNA)
RNA: B1 RNA with G25A, A26C, C27U, U28C, G30C
DNA 1: CAATCTGAATTCCGGTCTCCC
DNA 2: TGGTGGCTACGACGGGATT

target: T1, RBFOX1 RRM; assay: EMSA; HiTS-Eq, 1 nM pool, 10 min; buffer printed only for the single-RNA assays: 10 mM Tris pH 7.5, 150 mM NaCl, 3.4 mM EDTA, 0.001% NP-40, 30 C; conditions: tags: His6 N-terminal (pET28a); label: 5' 32P
Summary of the method: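 Purified wild-type or mutant RbFox RRM at increasing concentrations was equilibrated with 1 nM of 5′-radiolabelled RNA carrying 7 randomized nucleotides for 10 min in 50 µL. Unbound RNA was separated by 8% native PAGE and sequenced. Relative association constants came from read-count changes of each RNA species compared with the control reaction, normalised to the cognate motif.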

| Binder | binding signal |
| --- | --- |
| B1 | 0.0138 KA relative to UGCAUGU |
| B2 | 0.0211 KA relative to UGCAUGU |
| B3 | 0.00865 KA relative to UGCAUGU |
| B4 | 0.00398 KA relative to UGCAUGU |
| B5 | 0.00777 KA relative to UGCAUGU |
| B6 | 0.0242 KA relative to UGCAUGU |
| B7 | 0.0181 KA relative to UGCAUGU |
| B8 | 0.00707 KA relative to UGCAUGU |
| B9 | 0.00734 KA relative to UGCAUGU |
| B10 | 0.0185 KA relative to UGCAUGU |
| B11 | 0.0237 KA relative to UGCAUGU |
| B12 | 0.0321 KA relative to UGCAUGU |
| B13 | 0.0211 KA relative to UGCAUGU |
| B14 | 0.0369 KA relative to UGCAUGU |
| B15 | 0.0261 KA relative to UGCAUGU |
| B16 | 0.0494 KA relative to UGCAUGU |

| Binder | binding signal |
| --- | --- |
| B17 | 0.0155 KA relative to UGCAUGU |
| B18 | 0.013 KA relative to UGCAUGU |
| B19 | 0.0188 KA relative to UGCAUGU |
| B20 | 0.025 KA relative to UGCAUGU |
| B21 | 0.0414 KA relative to UGCAUGU |
| B22 | 0.0166 KA relative to UGCAUGU |
| B23 | 0.0353 KA relative to UGCAUGU |
| B24 | 0.0242 KA relative to UGCAUGU |
| B25 | 0.00831 KA relative to UGCAUGU |
| B26 | 0.0126 KA relative to UGCAUGU |
| B27 | 0.00151 KA relative to UGCAUGU |
| B28 | 0.00271 KA relative to UGCAUGU |
| B29 | 0.00453 KA relative to UGCAUGU |
| B30 | 0.0129 KA relative to UGCAUGU |
| B31 | 0.0123 KA relative to UGCAUGU |
